What all share (test): glycan array binding signal (z-score within array); higher = stronger binding
What all share (conditions): glycan notation: IUPAC condensed, linker removed

The target in assay [1] is Gal(b1-4)GlcNAc(b1-3)Gal(b1-4)GlcNAc(b1-3)Gal(b1-4)GlcNAc(b1-3)Gal(b1-4)GlcNAc(b1-3)Gal(b1-4)GlcNAc(b1-2)Man(a1-3)[Gal(b1-4)GlcNAc(b1-3)Gal(b1-4)GlcNAc(b1-3)Gal(b1-4)GlcNAc(b1-3)Gal(b1-4)GlcNAc(b1-3)Gal(b1-4)GlcNAc(b1-2)Man(a1-6)]Man(b1-4)GlcNAc(b1-4)[Fuc(a1-6)]GlcNAc. In short, it runs like this: (§1)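 Glycan array data were curated from 3228 arrays in the Consortium for Functional Glycomics database and kept only where the protein sequence was available. Glycan names were converted to IUPAC-condensed notation, and columns mapping to the same glycan were averaged. The binding signal is a within-array Z-score, averaged across arrays of the same protein sequence at different concentrations or buffers and across linkers. Negative Z-scores can be read as non-binding.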

Assay [2] concerns the target Gal(b1-4)GlcNAc(b1-3)Gal(b1-4)GlcNAc(b1-3)Gal(b1-4)GlcNAc(b1-3)Gal(b1-4)GlcNAc(b1-3)Gal(b1-4)GlcNAc(b1-2)[Gal(b1-4)GlcNAc(b1-3)Gal(b1-4)GlcNAc(b1-3)Gal(b1-4)GlcNAc(b1-3)Gal(b1-4)GlcNAc(b1-3)Gal(b1-4)GlcNAc(b1-6)]Man(a1-6)[Gal(b1-4)GlcNAc(b1-3)Gal(b1-4)GlcNAc(b1-3)Gal(b1-4)GlcNAc(b1-3)Gal(b1-4)GlcNAc(b1-3)Gal(b1-4)GlcNAc(b1-2)Man(a1-3)]Man(b1-4)GlcNAc(b1-4)[Fuc(a1-6)]GlcNAc. In short, it runs like this: as §1

Assay [3] concerns the target Gal(b1-4)GlcNAc(b1-3)Gal(b1-4)GlcNAc(b1-3)[Gal(b1-4)GlcNAc(b1-3)Gal(b1-4)GlcNAc(b1-6)]GalNAc. In short, it runs like this: as §1
The target in a further assay is Gal3S(b1-4)GlcNAc. In short, it runs like this: as §1
Assay [4] has as its target GalNAc(b1-3)Gal(a1-4)Gal(b1-4)GlcNAc. In short, it runs like this: as §1
Assay [5] addresses GlcNAc(a1-4)Gal(b1-4)GlcNAc(b1-3)Gal(b1-4)[Fuc(a1-3)]GlcNAc(b1-3)Gal(b1-4)[Fuc(a1-3)]GlcNAc. In short, it runs like this:
as §1

Assay [6] addresses GlcNAc(b1-3)Gal(b1-4)GlcNAc(b1-3)Gal(b1-4)GlcNAc(b1-2)Man(a1-3)[GlcNAc(b1-3)Gal(b1-4)GlcNAc(b1-3)Gal(b1-4)GlcNAc(b1-2)Man(a1-6)]Man(b1-4)GlcNAc(b1-4)GlcNAc. In short, it runs like this:
as §1

Assay [7] deals with GlcNAc(b1-3)Gal(b1-4)GlcNAc(b1-3)Gal(b1-4)GlcNAc(b1-3)Gal(b1-4)GlcNAc(b1-2)Man(a1-3)[GlcNAc(b1-3)Gal(b1-4)GlcNAc(b1-3)Gal(b1-4)GlcNAc(b1-3)Gal(b1-4)GlcNAc(b1-2)Man(a1-6)]Man(b1-4)GlcNAc(b1-4)[Fuc(a1-6)]GlcNAc. In short, it runs like this:
as §1

For assay [8], the target named is GlcNAc(b1-3)Gal(b1-4)GlcNAc(b1-3)Gal(b1-4)GlcNAc(b1-3)Gal(b1-4)GlcNAc(b1-3)Gal(b1-4)GlcNAc(b1-2)Man(a1-3)[GlcNAc(b1-3)Gal(b1-4)GlcNAc(b1-3)Gal(b1-4)GlcNAc(b1-3)Gal(b1-4)GlcNAc(b1-3)Gal(b1-4)GlcNAc(b1-2)Man(a1-6)]Man(b1-4)GlcNAc(b1-4)[Fuc(a1-6)]GlcNAc. In short, it runs like this:
as §1

The target in assay [9] is GlcNAc(b1-3)Gal(b1-4)GlcNAc(b1-3)Gal(b1-4)GlcNAc(b1-3)Gal(b1-4)GlcNAc(b1-3)Gal(b1-4)GlcNAc(b1-2)[GlcNAc(b1-3)Gal(b1-4)GlcNAc(b1-3)Gal(b1-4)GlcNAc(b1-3)Gal(b1-4)GlcNAc(b1-3)Gal(b1-4)GlcNAc(b1-6)]Man(a1-6)[GlcNAc(b1-3)Gal(b1-4)GlcNAc(b1-3)Gal(b1-4)GlcNAc(b1-3)Gal(b1-4)GlcNAc(b1-3)Gal(b1-4)GlcNAc(b1-2)Man(a1-3)]Man(b1-4)GlcNAc(b1-4)[Fuc(a1-6)]GlcNAc. In short, it runs like this: as §1

The target in a further assay is GlcNAc(b1-3)Man. In short, it runs like this: as §1
Assay [10] concerns the target Neu5Ac(a2-3)Gal(b1-3)GalNAc. In short, it runs like this:
as §1

The target of assay [11] is Neu5Ac(a2-3)Gal(b1-3)GalNAc(b1-4)[Neu5Ac(a2-3)]Gal(b1-4)Glc. In short, it runs like this: as §1
Assay [12] deals with Neu5Ac(a2-3)Gal(b1-3)GlcNAc(b1-2)Man(a1-3)[GlcNAc(b1-4)][Neu5Ac(a2-3)Gal(b1-3)GlcNAc(b1-2)Man(a1-6)]Man(b1-4)GlcNAc(b1-4)GlcNAc. In short, it runs like this: as §1
The target in assay [13] is Neu5Ac(a2-3)Gal(b1-3)[Neu5Ac(a2-6)]GalNAc. In short, it runs like this:
as §1

Assay [14] addresses Neu5Ac(a2-3)Gal(b1-4)GlcNAc(b1-2)Man(a1-3)[Neu5Ac(a2-3)Gal(b1-4)GlcNAc(b1-2)Man(a1-6)]Man(b1-4)GlcNAc(b1-4)GlcNAc. In short, it runs like this: as §1
Assay [15] deals with Neu5Ac(a2-3)Gal(b1-4)GlcNAc(b1-3)Gal(b1-3)GlcNAc. In short, it runs like this: as §1
The target of assay [16] is Neu5Ac(a2-3)Gal(b1-4)GlcNAc(b1-3)Gal(b1-4)GlcNAc(b1-2)Man(a1-3)[Neu5Ac(a2-3)Gal(b1-4)GlcNAc(b1-3)Gal(b1-4)GlcNAc(b1-2)Man(a1-6)]Man(b1-4)GlcNAc(b1-4)GlcNAc. In short, it runs like this: as §1
Assay [17] deals with Neu5Ac(a2-3)Gal(b1-4)GlcNAc(b1-3)Gal(b1-4)[Fuc(a1-3)]GlcNAc. In short, it runs like this: as §1
The target in assay [18] is Neu5Ac(a2-3)Gal(b1-4)[Fuc(a1-3)]GlcNAc(b1-3)Gal(b1-4)[Fuc(a1-3)]GlcNAc(b1-3)Gal(b1-4)[Fuc(a1-3)]GlcNAc. In short, it runs like this:
as §1

Assay [19] deals with Neu5Ac(a2-3)[GalNAc(b1-4)]Gal(b1-4)Glc. In short, it runs like this: as §1
Assay [20] deals with Neu5Ac(a2-6)Gal(b1-3)GlcNAc(b1-3)[Gal(b1-4)GlcNAc(b1-6)]Gal(b1-4)Glc. In short, it runs like this: as §1
Assay [21] has as its target Neu5Ac(a2-8)Neu5Gc(a2-3)Gal(b1-4)GlcNAc. In short, it runs like this:
as §1

The sample as a whole holds a higher share of the strongest signals than the screen did.

B1: SJCP1084 (Schistosoma japonicum) (protein)
chain: MRIINLVIISTALLLINLLQTKSQANGEDTKNGTPDDPGLTKSTELKVEVQALLKDKKTNMRVKWNENLLDNTKPEYHNLRDEACELLLQIVRSVVPLSQDDGECKDVTFTKYVVGTKDGAVNVKLTITFKDSVAINQKPMDLKLKLENDFKNLQSESTLKATKPTFTVKVEKRLIPISKPQTTPPTTAKNDASKENVGDIGGEDSTVPTAAPATAASANEEKDEGDKDNKDSQHPNVLTSNVNDRNLIIALVALMILAIGVALTAAVKQR
For the molecule B1, the “glycan array binding signal (z-score)” value in assay [1] was 4.28; in assay [2] it was 4.79; in assay [3], 1.47; in the assay with Gal3S(b1-4)GlcNAc, -0.79; in [4], 0.632; in assay [5], 2.09. Moreover, the “glycan array binding signal (z-score)” value in assay [6] was 1.03; in [7], 1.66; in [8] it was -0.466; in assay [9], 2.68; with GlcNAc(b1-3)Man it was 0.248; in assay [10], -0.71. Also, the “glycan array binding signal (z-score)” value was -0.565 in assay [11]; -0.628 in assay [12]; -0.036 in assay [13]; 0.105 in [14]; -0.757 in [15]; -0.701 in assay [16]. The “glycan array binding signal (z-score)” value was -0.263 in assay [17]; 0.379 in [18]; -0.474 in assay [19]; -0.092 in assay [20]; -0.605 in assay [21].

(Values after the supplement of paper PMC8728848.)
